Mdm2-MdmX inh – disrupts the human Mdm2-MdmX interaction. O15151+Q00987. SaOS-2 split-luciferase Mdm2/MdmX complementation, luminescence. inhibition, % at 8 µM. 3% of 330,000 active. AID 485346;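 active = inhibition of at least 50% at 8 µM in the primary screen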
A1 inh – inhibitors of the anti-apoptotic protein A1, read as caspase activation; MEF A1-2A-BIM cells, Caspase-Glo 3/7 luminescence, 3 h; percent of clofoctol response, vehicle zero; caspase activation, % (no concentration beside the values); 0.066% of 330,000 active;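 active = over half of replicate activation scores above 10%, or exactly half above 10 with the replicate mean above 10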
CSC inhib – blocks cancer stem cells; cancer stem cell-like cells viability, luminescence; inhibition, % at 7.5 µM; 1.1% of 300,000 active; in the data active = inhibition above about 75%; tested in HMLE shEcad cells
aSyn 5UTR inh – MLPCN primary screen, SNCA 5' untranslated region | alpha-synuclein 5'UTR reporter, inhibitor activity | inhibition, % (tested at 7.5 µM) | 0.82% of 300,000 active | AID 1813; in the data active = inhibition above about 60%;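 note: H4 neuroglioblastoma cells stably carrying SNCA 5'UTR luciferase fusion; 0% = DMSO wells and 100% = positive control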
Beta apoptosis – blocks beta cell apoptosis. INS-1E cytokine-induced death, ATP luminescence, 48 h; percent of positive-control rescue, neutral wells zero. protection from apoptosis, % (no concentration beside the values). 0.8% of 300,000 active;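 active = Every replicate reaches about 75%, or at least half do and their mean reaches it too, limit read from the data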;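 note: 0% = cytokine-treated negative control wells and 100% = positive control rescue; higher means more ATP so stronger rescue from cytokine killing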
Mdm2-MdmX conf – human Mdm2/MdmX binding inhibition, confirmed; inhibition, % at 8 µM; shares compounds with Mdm2-MdmX inh; 55% of 10,000 active; luminescent assay; AID 489028; in the data active = inhibition above about 40%
FLuc counter – inhibits full-length luciferase, flagging false Mdm2/MdmX hits; shares compounds with Mdm2-MdmX inh; SaOS-2 full-length luciferase counterscreen, luminescence; inhibition, % at 8 µM; 77% of 6,200 active; AID 504607;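 active = mean inhibition at 8 µM reaching about 37%, which flags the compound as non-specific, limit read from the data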;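 note: p53-null SaOS-2 cells with luciferase driven by a doxycycline-inducible promoter; compound on cells about two nights before reading with doxycycline added after day one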
Starred values were filed as active, the others as inactive; ? = inconclusive; · = not tested or not shown. An excerpt weighted towards active compounds, which were near 4.1% of everything screened.

SMILES	Mdm2-MdmX inh	A1 inh	CSC inhib	aSyn 5UTR inh	Beta apoptosis	Mdm2-MdmX conf	FLuc counter
O=c1c2ccccc2[nH]c(=S)n1CCCN1CCN(c2ccccc2F)CC1	66*	-1	25	25	5	36	81*
Cc1onc(-c2ccccc2)c1-c1nnc(-c2ccccc2C(F)(F)F)o1	26	?	17	-1	-1	·	·
Cc1onc(-c2c(Cl)cccc2Cl)c1NC(=O)NNc1ccccc1	-6	2	3	3	9	·	·
COc1ccc(OC)c(C(=O)/C=C/c2ccccc2C(F)(F)F)c1	89*	1	99*	-198	-6	65*	21
Cc1nnc2c(SC(C)C)nc3ccccc3n12	38	1	-19	28	4	·	·
CC1Cc2ccccc2N1C(=O)C(C)n1cc(C(F)(F)F)cc(Cl)c1=O (centres undefined)	-9	0	-3	·	-2	·	·
CCc1ccc(C2=NN(c3ccc(S(N)(=O)=O)cc3)C(c3ccc(F)cc3)C2)cc1 (centres undefined)	77*	1	31	5	18	11	·
Cc1ccc(OCCn2c(SCCO)nc3c(N)ncnc32)cc1	19	1	-1	-4	-4	·	·
Cc1ccc(CNC(=O)CN(c2ccc(C)cc2)S(=O)(=O)c2c(C)nn(C)c2C)cc1	53*	0	-13	-28	12	51*	63*
O=S(=O)(c1ccc2c(c1)C(=NO)c1cc(S(=O)(=O)N3CCCCC3)ccc1-2)N1CCCCC1	95*	1	122*	96*	106*	99*	2
COc1ccc(C(=O)N2CCN(c3ncnc4c(-c5ccccc5)nsc34)CC2)cc1	·	·	·	15	·	·	·
O=C(CC1CS(=O)(=O)CC1CC(=O)Nc1ccc2c(c1)OCCO2)Nc1ccc2c(c1)OCCO2 (centres undefined)	63*	0	0	-53	-4	77*	90*
O=C(Cn1cnc2ccccc21)Nc1ccc(SC(F)F)cc1	15	1	-7	-10	72	·	·
C(=N\Nc1nc(Nc2ccccc2)nc(Nc2ccccc2)n1)/c1cccnc1	72*	3	·	-23	19	51*	81*
CC(CCc1ccccc1)NCc1cccc2ccccc12 (centres undefined)	-26	1	3	10	7	·	·
O=S(=O)(CCN1CCOCC1)c1ccc(OC(F)(F)F)cc1	-8	0	-5	-2	1	·	·
C/C=C(\C)C(=O)NCCN1C2=NC[C@H](Cc3ccccc3)N2C[C@H]1Cc1ccc(O)cc1	15	0	-12	25	-5	·	·
O=C(/C=C/c1ccc(F)cc1)NC(=S)N1CCCCC1c1cccnc1 (centres undefined)	5	0	-7	0	1	·	·
O=C(C1CCCN(c2ncnc3c2nc2n3CCCCC2)C1)N1CCN(c2cccc(Cl)c2)CC1 (centres undefined)	57*	1	45	12	13	9	·
Cc1[nH]c2ccccc2c1C(=O)COC(=O)c1ccc2c(=O)n3c(nc2c1)CCC3	59*	-1	2	30	0	33	·
N#CC(C#N)=C1NC2(CCCCC2)Cc2ccccc21	-22	0	-6	1	2	·	·
O=C1/C(=C/c2ccccc2F)SC(=S)N1CC(=O)N1CCCCC1c1cccnc1 (centres undefined)	79*	0	26	-6	-47	41*	20
Cc1ccccc1-c1cc(C(=O)NCc2cccc(Br)c2)nn1CC1CC(c2cccc([N+](=O)[O-])c2)=NO1 (centres undefined)	-7	1	·	·	0	·	·
COc1cc(C(=O)Nc2cc3c(cc2N2CCCCC2)n(C)c(=O)n3C)cc(OC)c1OC	78*	3	-4	-79	0	44*	72*
O=C(NCCc1ccccc1)[C@@H]1CC=C[C@@H]2CCN(C3CCCCC3)C(=O)[C@@H]21	3	1	-7	15	-6	·	·
SMILES	Mdm2-MdmX inh	A1 inh	CSC inhib	aSyn 5UTR inh	Beta apoptosis	Mdm2-MdmX conf	FLuc counter
Cc1ccc(NC(=O)Nc2nnc(Cc3ccc(F)cc3)s2)cc1	55*	0	60	-30	-7	32	·
COc1ccc(S(=O)(=O)N2CCC(C(=O)Oc3ccc(C)cc3)CC2)cc1OC	-3	0	10	-7	-4	·	·
Cc1nn(-c2ccccc2Cl)c(Cl)c1/C=N/Nc1cccc(C(=O)O)c1	73*	-9	12	103*	-4	83*	124*
COc1cccc2sc(=NC(=O)CS(=O)(=O)c3ccc(Cl)cc3)n(C)c12	-3	0	-8	-26	·	·	·
COc1ccc(-c2csc(-n3ncc(-c4ccccn4)c3N)n2)cc1	58*	1	·	-15	2	6	·
Cc1ccc(C)c(OCC(=O)N/N=C/c2c(C)nn(-c3ccccc3)c2Cl)c1C	51*	0	-5	9	-2	35	·
O=C(CSc1nc(-c2ccco2)cc(C(F)(F)F)n1)NCCc1ccccc1	73*	1	0	49	-3	68*	21
Cc1cc(-c2ccccc2)nc2cc(C(=O)N(Cc3ccccc3)Cc3ccccc3)nn12	51*	0	83*	40	19	1	·
O=C(NCCN1CCOCC1)c1cccc(NS(=O)(=O)c2ccc(Br)cc2)c1	3	1	-2	-5	-3	·	·
N#Cc1c(NC(=O)c2ccc([N+](=O)[O-])o2)sc2c1CCC2	21	-5	25	-107	13	·	·
COc1ccc(C[C@H]2CN3C(=NC[C@@H]3Cc3ccc(O)cc3)N2CCNC(=O)c2ccc(C)c(Br)c2)cc1	53*	0	5	1	26	26	·
COc1ccc(Cl)cc1NC(=O)CCN1CCN(c2ccccc2C)CC1	7	0	0	-1	-2	·	·
Cc1ccc(S(=O)(=O)c2ccc(C)cc2)cc1	20	0	-9	-5	0	·	·
CC(=O)Nc1ccc(NC(=O)c2ccc(COc3ccccc3)cc2)cc1	-10	0	-8	12	2	·	·
COCCn1c(C)cc(C(=O)CSc2nc3ccccc3s2)c1C	66*	-3	-10	?	7	70*	146*
CCOc1cc(N2CCOCC2)c(OCC)cc1NC(=O)c1nn(CC)c(=O)c2ccccc12	86*	-1	·	·	36	49*	87*
COc1ccccc1N1CC(C(=O)Nc2nnc(SCC(=O)N3CCOCC3)s2)CC1=O (centres undefined)	13	0	1	9	-6	·	·
CCCCc1ccc(CC(=O)Nc2cc(S(=O)(=O)N3CCOCC3)ccc2O)cc1	14	2	·	·	-2	·	·
